Compound activity (PubChem BioAssay)
D3 antag – antagonists of human D3 dopamine receptor. D3R cells, DiscoveRx beta-arrestin luminescence, antagonist mode; stronger effect = lower value. AID 652054. 360,000 compounds, 2.5% hits. P35462. max response, negative = inhibition, %; in the data active = max response below about -50%; also: % is scaled to controls: 0 for no effect and ±100 for the full control effect
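Cells plated overnight at 1500 cells/well, then exposed to library compounds with dopamine controls for 90 minutes at 37 degrees C. DiscoveRx reagent added for 30–60 minutes at room temperature; luminescence read, quantitative HTS format.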
D1 antag – human D1 dopamine receptor antagonism; 360,000 compounds, 3.2% hits; P21728; HEK293 TREx D1 cells, calcium flux, dopamine EC80; stronger effect = lower value; activity change, negative = inhibition, % at 10 µM; AID 504652; in the data active = activity change below about -30%; also: % is scaled to controls: 0 for no effect and ±100 for the full control effect
Target sequence (P21728 whole entry, looked up): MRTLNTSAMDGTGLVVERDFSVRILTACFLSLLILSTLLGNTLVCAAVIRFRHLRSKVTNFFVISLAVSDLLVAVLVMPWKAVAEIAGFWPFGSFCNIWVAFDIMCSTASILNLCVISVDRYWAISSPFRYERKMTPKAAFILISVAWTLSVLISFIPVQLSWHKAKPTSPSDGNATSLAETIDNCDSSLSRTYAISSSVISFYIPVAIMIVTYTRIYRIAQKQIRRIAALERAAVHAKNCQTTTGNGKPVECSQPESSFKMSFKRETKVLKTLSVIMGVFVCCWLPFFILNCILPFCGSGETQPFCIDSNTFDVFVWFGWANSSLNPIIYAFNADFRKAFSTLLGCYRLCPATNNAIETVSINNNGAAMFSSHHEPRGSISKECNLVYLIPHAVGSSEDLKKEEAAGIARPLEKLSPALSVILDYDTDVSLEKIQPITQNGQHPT
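Antagonism measured as reduced calcium response to an EC80 dopamine addition following 180 s compound pre-read; cells were inducible HEK293 Trex D1 plated overnight at 30 C, read kinetically at 1 cycle/sec.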
D1 ag – agonists of human D1 dopamine receptor; P21728; HEK293 T-REx D1 cells, calcium flux, agonist mode; activation, % at 2 µM; 360,000 compounds, 1% hits; AID 504660; in the data active = activation above about 30%; also: 0% is about no effect
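Agonism was scored from calcium flux recorded over 180 s (1 read/s) after pintool compound addition, following a 10-cycle baseline. Cells were inducible force-coupled HEK293 TREx D1, plated overnight at 30 C and loaded with no-wash calcium dye.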
D3 ag – activates the human D3 dopamine receptor. D3R DiscoveRx beta-arrestin cells, luminescence, 90 min. max activation, %. 410,000 compounds, 0.58% hits. AID 652048; in the data active = max activation above about 30%; also: 0% is about no effect
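Agonist mode: compounds and dopamine controls were applied to plated cells for 90 min at 37 degrees C after an overnight attachment at 1500 cells/well. Luminescent read-out followed 30 - 60 minutes at room temperature with DiscoveRx detection reagent.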
D1 PAM – enhances dopamine response at the human D1 receptor; P21728; HEK293 TREx D1 cells, calcium flux, dopamine EC20 potentiation; potentiation, % at 10 µM; 360,000 compounds, 0.036% hits; AID 504651; in the data active = potentiation above about 30%; also: 0% is about no effect
The depositor's hits bear a star; ? = inconclusive; nt = no result shown. A selection: hits, their analogues and other compounds. The true share with any hit is near 6%.

SMILES	D3 antag	D1 antag	D1 ag	D3 ag	D1 PAM
CN(C)CCCN1c2ccccc2Sc2ccccc21	-105.4*	-80.8*	41.9*	-84.0	-4.3
CN(CC(=O)Nc1ccc(Cl)c(Cl)c1)CC(=O)N1CCCCCC1	16.0	nt	nt	0.7	nt
CCC1CCc2sc(C(=O)NC3CCN(Cc4ccccc4)CC3)cc2C1 (centres undefined)	-72.0*	8.7	14.2	-32.0	-5.3
COc1cc(C=O)ccc1OCCOc1ccccc1[N+](=O)[O-]	-61.7*	-37.3*	5.5	-1.9	-4.0
Cc1cccc(OCCNc2cc(N3CCN(C)CC3)ccc2[N+](=O)[O-])c1	-64.8*	-18.4	12.0	-49.8	-9.2
Cn1c(CCCCCN)nc2ccccc21	-64.0*	19.2	2.7	0.1	3.1
Cc1cccc([S+](=O)([O-])NC2CCN(C#N)CC2)c1	nt	-81.0*	2.0	nt	-0.1
Cc1ccc(S(=O)(=O)N[C@H](C(=O)OCC(=O)NC(=O)c2cccn2C)C(C)C)cc1	2.4	nt	nt	35.0*	nt
CCc1nn2c(=O)cc(COC(=O)c3cccc(NC(=O)CCc4ccccc4)c3)nc2s1	nt	3.4	-2.0	-4.9	-0.4
Cc1nc2ccn(Cc3cccnc3)c(=O)c2cc1C(=O)Nc1ccc(F)cc1F	nt	-14.8	1.9	6.7	-7.3
COc1cccc(NC(=O)CN(C)C(=O)c2cc(-c3ccco3)nc3ccccc23)c1	19.0	-7.3	2.2	5.8	-3.5
COc1cc(C(=O)N/N=C/c2ccsc2C)cc(OC)c1OC	-53.4*	9.2	0.6	-12.4	-1.7
CCN1CCN(Cc2ccc(OCc3ccccc3)cc2)CC1	?	-12.7	37.8*	-15.4	-6.2
COc1ccccc1-c1nc2n(n1)C(c1ccccc1Cl)C(C(=O)Nc1cccnc1)=C(C)N2 (centres undefined)	nt	-3.0	-1.3	-2.2	-0.4
COc1cccc(-c2ccc3c(N)c(C(=O)Nc4cc(C(F)(F)F)ccc4OC)sc3n2)c1	nt	-35.5*	4.2	-6.9	-1.1
Cc1ccc(-c2cc(C(F)F)nc(N3CCOCC3)n2)cc1	4.2	13.1	3.4	-2.2	0.7
COc1ccc(C(NC(=O)C2CCN(CCOc3ccc(Cl)cc3Cl)CC2)c2ccccn2)cc1 (centres undefined)	-69.6*	nt	nt	-24.4	nt
CCn1ccc(C(=O)Nc2ncc(C)s2)n1	0.6	2.5	0.7	10.4	-6.2
O=C1NC(=Nc2ccc(O)cc2)S/C1=C/c1ccco1	0.0	-36.6*	-0.4	7.0	-8.7
Cc1cccc(Nc2nnc(SCC(=O)NCC3CCCO3)s2)c1C (centres undefined)	15.4	nt	nt	4.3	nt
O=C(NCc1ccc2c(c1)CCN2C(=O)c1ccncc1)c1ccccc1Br	nt	-31.1*	8.6	1.3	-3.8
CCCOc1ccc(NC(=O)CNC(=O)c2cc(OC)cc(OC)c2)cc1OCCC	-57.7*	-5.2	1.1	-19.5	6.7
CCCN(C(=O)CSc1nnc(-c2ccc3c(c2)OCO3)o1)C1CCS(=O)(=O)C1 (centres undefined)	-3.8	nt	nt	-2.6	nt
COc1ccccc1CN1CCC(CNC(=O)c2cnn(-c3ccc(C)c(C)c3)c2C2CCN(C(=O)OC(C)(C)C)CC2)CC1	nt	26.5	9.4	-15.8	2.4
CCOC(=O)[C@]12CCCC=C1N(Cc1ccccc1)C(=O)[C@H](CC(=O)N1CCC(c3ccccc3)CC1)C2	22.6	nt	nt	4.3	nt
O=C(OCCN1C(=O)c2cccc3c(N4CCOCC4)ccc(c23)C1=O)c1cc(Cl)cc(Cl)c1	nt	-9.3	12.3	nt	0.3
CCOCCCn1c(SCC(=O)Nc2ccc(F)cc2)nc2c(sc3ccccc32)c1=O	nt	18.4	-1.2	-6.9	0.9
CC(=O)[C@@]1(O)CC[C@H]2[C@@H]3C=C(Cl)C4=CC(=O)CC[C@]4(C)[C@H]3CC[C@@]21C	nt	nt	nt	-15.4	nt
COC(=O)c1ccc(CSc2nnc(SCc3ccc(C(=O)OC)o3)s2)o1	-19.7	3.5	0.6	0.6	-7.9
